Laboratory results published in PubChem BioAssay AID720514 (Broad Institute, 2013).
The campaign covered roughly 2,100 compounds. About 300 (14%) were called active. Another 2% or so got no clear call; they are omitted. Not all results are given here. Measured potencies and affinities stand elsewhere. A number with no mark means an inactive call.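 How the source made its calls: active means every replicate test run called active, with the signal falling and half-maximal concentration within twice the top valid dose; inconclusive means the replicate test runs disagree in their calls; inactive means every test run inactive, including effects in the opposite direction.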

Experiment: reduced cellular PGC1a acetyl-lysine signal – cell-based, cherry-picked samples, dose response (AID 720514);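 further: 0% = neutral control wells and -100% = positive control wells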
Settings: U2OS PGC1a acetylation, AlphaLISA, overnight; series mostly up to 19.5 µM; activity change, negative = inhibition: at the top concentration

Point of comparison: COc1ccc(NC(=O)C(=O)NCCC2CCCCN2S(=O)(=O)c2cccs2)cc1 (stereo not given), “activity change, negative = inhibition” value 27.4%. Against it:
- COc1ccccc1-c1ccc(C2[C@@H]3CN(Cc4cccc(F)c4)C[C@H]2N3)cc1 (stereo not given in full) — higher, 55.2%
- N#Cc1ccccc1S(=O)(=O)N1CCN(Cc2cc3c(cc2Br)OCCO3)CC1 — higher, 120%
- CC(C)(C)c1ccc(NC(=O)N2CCCN(c3ccc([N+](=O)[O-])cn3)CC2)cc1 — higher, 187%
- Cc1ccc(O)c(C(=O)c2cnc3c(c2)CN(CCC(C)C)C(=O)N3)c1 — higher, 53.6%
- COc1ccc(Cc2nc(-c3ccc(NC(=O)c4cccnc4)cc3)no2)cc1 — higher, 207%
- C=CCn1c(=NC(=O)c2ccc(S(=O)(=O)N3CCCC3)cc2)sc2cc(NC(C)=O)ccc21 — higher, 44.8%
- CCOCCn1c(CN(Cc2ccccc2)Cc2ccccc2)nc2c1c(=O)[nH]c(=O)n2C — higher, 53.2%
- N#Cc1ccc(Oc2cccnc2)cc1C#N — higher, 106%
- COc1ccccc1-c1ccc2c(c1)C(C)(Cc1ccc(OC(F)(F)F)cc1)C(=O)N2 (stereo not given) — higher, 41.4%
- O=C1Nc2cc(S(=O)(=O)N3CCCC3)ccc2N2CCCC12 (stereo not given) — higher, 63.7%
- Cc1cc(N2CCC(C(N)=O)CC2)nc(-c2ccccc2)n1 — higher, 43.1%
- CCOC(=O)C1=C[C@@H](C(C)C)N(S(=O)(=O)c2ccc(C)cc2)[C@H]1c1ccc(C(F)(F)F)cc1 — higher, 111%
- COc1ccc(C(C)(O)c2nc(-c3ccc(S(C)(=O)=O)cc3)cs2)cc1 (stereo not given) — higher, 112%
- COc1ccc(CNc2ccc(-c3ccc(OC)cc3)nn2)cc1 — higher, 105%
- CCOC(=O)CC(S(=O)(=O)c1ccccc1)S(=O)(=O)c1ccccc1 — higher, 105%
- COc1ccc(CCNCc2ccc(-c3ccccc3)cc2)cc1OC — higher, 36.3%
- O=C1C=C(c2cc3ccccc3s2)CCC1 — higher, 155%
- O=C(c1cccs1)N1CCN(c2nnc(-c3ccccc3)c3ccccc23)CC1 — higher, 84.9%
- N=c1n(CCN2CCCC2)c2ccccc2n1CC(O)c1ccc(Cl)c(Cl)c1 (stereo not given) — higher, 54.5%
- O=C(c1ccco1)N1CCN(c2nnc(-c3ccccc3)c3ccccc23)CC1 — higher, 55.7%
- Cc1cccc2cc(CN(Cc3ccc(F)cc3)Cc3nnnn3C3CCCC3)c(=O)[nH]c12 — higher, 39.1%
- CCOC(=O)C1(Cc2ccccc2)CCN(Cc2cccc(OC)c2O)CC1 — higher, 118%
- CCn1nc(C)c(CN2CCc3c([nH]c4ccccc34)C2C(C)(C)C)c1C (stereo not given) — higher, 81.8%
- Cc1cc(C)c2c(-n3cccc3)c(C(=O)NNS(=O)(=O)c3ccccc3)sc2n1 — higher, 99.1%
- Cc1cccc(S(=O)(=O)N(C)C[C@@H]2OCc3cn(nn3)CCCC(=O)N([C@H](C)CO)C[C@H]2C)c1 — lower, 7.15%
- CC(=O)CCS(=O)(=O)c1ccc(C)c(C)c1 — higher, 117%
- O=C(C[C@@H]1C[C@@H]2c3cc(NC(=O)Nc4ccccc4F)ccc3O[C@@H]2[C@@H](CO)O1)NCc1ccc(Oc2ccccc2)cc1 — higher, 31.4%
- COC(=O)C[C@@H]1C[C@H]2c3cc(NC(=O)Nc4ccc(C(F)(F)F)cc4)ccc3O[C@H]2[C@H](CO)O1 — higher, 90.3%
- COc1ccc(CCNC(=O)COc2ccc(S(=O)(=O)N3CCCC3)cc2)cc1 — higher, 40.7%
- COc1ccc(CC(CC(=O)O)C(=O)Nc2ccc(OC)cc2)cc1 (stereo not given) — higher, 32.5%
- CCn1c(SC/C=C/c2ccccc2)nnc1-c1cccs1 — higher, 41.8%
- CC(=O)c1c(-c2ccccc2)[nH]c2ccccc12 — higher, 30.8%
- O=C(CC1CC1)N[C@@H]1CC[C@H](CCNS(=O)(=O)c2ccc(Cl)cc2)O[C@H]1CO — higher, 46%
- COc1cc(Cn2c(N)c(C#N)c3nc4ccccc4nc32)cc(OC)c1 — lower, -2.36%
- COC(=O)CSc1nc(-c2ccccc2)cc(-c2ccco2)c1C#N — higher, 54.5%
- CCC(C)(C)n1nnnc1CN(Cc1ccc(Cl)cc1)Cc1ccco1 — higher, 142%
- O=C(/C=C/Sc1ncn[nH]1)c1ccc(Cl)cc1 — lower, -92.8%
- Cc1sc(NC(=O)c2cccs2)nc1-c1ccccc1 — higher, 121%
- CN1CCN(C(=O)CSc2nc(-c3cccs3)cc(-c3cccs3)c2C#N)CC1 — higher, 84.6%
- CC(=O)c1ccc(OCC(=O)OCC(=O)Nc2sccc2C(N)=O)cc1 — higher, 164%
- CCOC(=O)c1c(NC(=O)CSc2cn(CC)c3ccccc23)sc2c1CCC2 — higher, 96.8%
- CCOC(=O)c1nc(S(C)(=O)=O)ncc1Cl — higher, 158%
- O=C(c1ccc(NC(=O)C2(c3ccccc3)CCOCC2)cc1)N1CCOCC1 — higher, 45.2%
- CCOC(=O)c1c(NC(=O)c2ccoc2C)sc2c1CCC2 — lower, 24.4%
- CC1CCCN(Cc2c(O)ccc3c(=O)c(-c4nc5ccccc5s4)c(N)oc23)C1 (stereo not given) — higher, 61.7%
- Cc1ccccc1S(=O)(=O)NCC[C@@H]1CC[C@H](NC(=O)C2CCOCC2)[C@@H](CO)O1 — higher, 36.8%
- CC(C)NC(=O)NCC[C@H]1CC[C@H](NC(=O)c2ccc(F)cc2)[C@H](CO)O1 — higher, 28.9%
- CCC(C)(CC(=O)O)CC(=O)Nc1cc(C(F)(F)F)cc(C(F)(F)F)c1 (stereo not given) — lower, 16.3%
- COc1ccc(-c2nc3c(C)cc(Br)cn3c2Cc2ccc(C)cc2)cc1OC — higher, 73.4%
- COc1cc(C)c(CN2CCN(S(=O)(=O)c3ccc(Cl)s3)CC2)cc1OC — higher, 148%
- O=C(CN1CCC(n2nnc3cc(F)ccc32)CC1)Nc1ccc2c(c1)CCC2 — higher, 90.9%
- CCOC(=O)C1=C[C@@H](C(C)(C)C)N(S(=O)(=O)c2ccc(C)cc2)[C@H]1c1cccc2ccccc12 — higher, 111%
- Cc1ccccc1S(=O)(=O)N[C@@H]1CC[C@@H](CCn2cc(Cc3ccccc3)nn2)O[C@H]1CO — lower, 26.9%
- CC(C)(C)C(=O)Nc1sc2c(c1-c1nc3ccccc3[nH]1)CCCC2 — higher, 40.8%
- CC(Sc1nc2ccccc2s1)C(=O)NC1CCCc2ccccc21 (stereo not given) — higher, 53.7%
- Cc1ccc(CNC(=O)C2CC(c3ccc([N+](=O)[O-])cc3)=NO2)cc1 (stereo not given) — higher, 98.5%
- Cc1coc2cc3oc(=O)c(CCC(=O)NC4CC4)c(C)c3cc12 — higher, 136%
- Cc1ccccc1-c1ccc([C@@H]2[C@H](CO)N3CCCCN(C(=O)Nc4cccc(F)c4)C[C@@H]23)cc1 — higher, 94.7%
- CCOC(=O)c1ccccc1NS(=O)(=O)c1ccc(OCC)cc1 — higher, 124%
- CCOc1ccc(N(C)S(=O)(=O)c2cc(-c3cc(C)no3)ccc2OC)cc1 — higher, 116%
- COc1ccc(NC(=O)CSC2CC(=O)N(c3ccc4c(c3)OCCO4)C2=O)cc1 (stereo not given) — higher, 52.1%
- CC(C)C(OC(=O)c1cccs1)C(=O)NC1CCCCC1 (stereo not given) — higher, 62.8%
- COc1ccc(N(C(=O)c2snc(C(N)=O)c2N)C(C(=O)NC2CCCC2)c2ccco2)c(OC)c1 (stereo not given) — higher, 65.8%
- COc1ccc(N(C(=O)c2csnn2)C(C(=O)NC2CCCC2)c2cccs2)cc1 (stereo not given) — higher, 79.9%
- COc1ccc(N(C(=O)c2snc(C(N)=O)c2N)C(C(=O)NC2CCCCC2)c2ccc(C)o2)cc1 (stereo not given) — higher, 66%
- C[C@@H]1CN([C@H](C)CO)C(=O)c2c(c3ccccc3n2C)-c2ccccc2CO[C@@H]1CN(C)C(=O)c1ccc(F)cc1 — higher, 205%
- O=C(CC1SC(=Nc2ccc3c(c2)OCCO3)NC1=O)Nc1ccc(F)cc1F (stereo not given) — higher, 132%
- CCOC(=O)C1=C[C@@H](C(C)(C)C)N(S(=O)(=O)c2ccc(C)cc2)[C@H]1c1ccccc1 — higher, 74.6%
- CC(C)(C)n1nnnc1CN(Cc1ccc(F)cc1)Cc1ccco1 — higher, 77.5%
- CCOC(=O)c1c(C)n(C)c2ccc(OCC(O)Cn3nc(C)c(Br)c3C)cc12 (stereo not given) — higher, 47.7%
- O=C(NN1c2ccccc2CCc2ccccc21)c1ccccc1Br — higher, 40.2%
- CCOCCn1c(CN(Cc2ccccc2)Cc2ccccc2)nc2c1c(=O)n(C)c(=O)n2C — higher, 57.7%
- CC(=O)Nc1nonc1-c1nc2ccccc2n1Cc1ccccc1 — higher, 61.9%
- CCOC(=O)CNS(=O)(=O)c1cc(-c2nnc(Nc3ccc4c(c3)OCO4)c3ccccc23)ccc1C — higher, 97.1%
- O=C(COCc1cc(-c2ccc3c(c2)OCO3)on1)Nc1cccnc1 — higher, 386%
- O=C(COc1ccc([N+](=O)[O-])cc1)Nc1ccc(C(=O)NCc2cccnc2)cc1 — higher, 222%
- CCOC(=O)C(NC(=O)c1ccccc1OCC)(Nc1ncccn1)C(F)(F)F (stereo not given) — higher, 76%
- Cc1c(C(=O)OCC(=O)c2c(N)n(CC(C)C)c(=O)n(C)c2=O)oc2ccccc12 — higher, 77.1%
- Cc1ccc(S(=O)(=O)N2CCN(S(=O)(=O)c3ccc(C)cc3)C2c2ccccc2)cc1 — higher, 114%
- COc1ccc(C2N(S(=O)(=O)c3ccccc3)CCN2S(=O)(=O)c2ccc(C)cc2)cc1 (stereo not given) — higher, 75.1%
- COc1ccc(C(CNC(=O)c2cccc(N(C)C)c2)N2CCCC2)cc1 (stereo not given) — higher, 51%
- O=C(NCc1cccs1)c1ccc(Cl)c(S(=O)(=O)N2CCCC2)c1 — higher, 48.1%
- C[C@@H]1CN([C@H](C)CO)C(=O)c2c(c3ccccc3n2C)-c2ccccc2CO[C@@H]1CN(C)C(=O)[C@H](C)c1ccccc1 — higher, 334%
- COc1cc(CNC(=O)c2cc(-c3cc(C)cc(F)c3)n[nH]2)cc(OC)c1 — higher, 58.1%
- Cc1ccc(NC(=O)c2c(C(F)(F)F)nn(C)c2SCc2ccc(Cl)cc2)cc1C — higher, 98.7%

Point of comparison: Oc1ccc(C[C@@H]2CNCCN2CCC23CC4CC(CC(C4)C2)C3)cc1, “activity change, negative = inhibition” value 47.7% [at 10 µM]. Against it:
- O=C(Nc1ccc2c(c1)OCO2)C1CCN(c2ccc(S(=O)(=O)N3CCOCC3)cc2)CC1 — lower, 43% [at 10 µM]
- O=C(Nc1cccc(S(=O)(=O)N2CCOCC2)c1)c1ccco1 — higher, 48.2% [at 10 µM]
- O=C(CC1SC(=NCc2ccccc2)NC1=O)Nc1ccccc1 (stereo not given) — higher, 150% [at 10 µM]
- COc1ccc(N(C(=O)c2snc(C(N)=O)c2N)C(C(=O)NC2CCCCC2)c2ccc(F)cc2)c(OC)c1 (stereo not given) — higher, 53.7% [at 10 µM]
- Oc1ccc(Nc2nnc(-c3ccc(O)cc3)c3ccccc23)cc1 — higher, 115% [at 10 µM]
- CCOC(=O)c1c(CN2CCN(CC#N)CC2)n(C)c2cc(Br)c(OC)cc12 — higher, 122% [at 10 µM]

In the case of C[C@H]1CN([C@@H](C)CO)C(=O)CCCn2cc(nn2)CO[C@H]1CN(C)S(=O)(=O)c1ccc(Cl)cc1, the “activity change, negative = inhibition” value is reported as 24.9% [at 21 µM].

With CC(=O)c1ccc(N2CCN(C(=O)C(=O)c3c(C)[nH]c4ccccc34)CC2)cc1 the “activity change, negative = inhibition” value was 209% [at 5 µM].
